We go through 39 molecules from PubChem BioAssay (Tox21).

Inconclusive results are not listed. Where a call stands in place of a potency, no number is given. Activity calls are given as the source filed them. The call rests on the fitted dose curve; in most records, active means well fitted cell-killing curve with a large enough effect in the repeat runs; inconclusive means weak or mixed curves, or effect the other way; inactive means flat fitted curve, though single readings scatter.

One test is described as follows: qHTS assay to identify small molecule antagonists of the estrogen receptor alpha (ER-alpha) signaling pathway using the BG1 cell line in the presence of 0.1 nM 17-beta-estradiol - cell viability counter screen (AID 1259241). Further: nearly all actives have a fitted effect of over 40% in size. Further: potency means the concentration at half of the fitted maximal effect. The conditions noted are these: VM7Luc4E2 (BG1) viability, CellTiter-Fluor protease, 22 h, 0.1 nM estradiol agonist added; series mostly up to 92.4 µM; activity change, negative = cytotoxicity: at the top concentration. The gist of the method:
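Live-cell protease activity (CellTiter-Fluor fluorescence, 30 min) was read in the same wells after VM7Luc4E2 cells had been exposed to compounds with 0.1 nM 17beta-estradiol for 22 hr at 37C.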
(In general: In qHTS, concentration-response curves come from the screen itself.)
In the case of `Nc1ccc(N)c(Cl)c1`, the “activity change, negative = cytotoxicity” value is -0.106% (inactive). `CCCCCCCCCCC(CO)CCCCCCCC` (configuration not stated): the Potency result is “inactive”. On to `C=CCCCCCCCCCC`, for which the Potency result is “inactive”. Consider `C=CCNCC=C`, for which the Potency entry was “inactive”. The same measure, in the same setting: the result for `Brc1nc2ccccc2s1` reads “inactive”; that for `CCCCCCCCCCCCO`, “inactive”; that for `Nc1ccc2c(O)cc(S(=O)(=O)O)cc2c1`, 61.1 µM (active). Take `NC[C@H](O)c1ccc(O)c(O)c1`: the “activity change, negative = cytotoxicity” value was -5.94% [at 42.5 µM] (inactive). `CCOC(=O)C(C)Oc1ccc(Oc2cnc3cc(Cl)ccc3n2)cc1` (configuration not stated): the Potency result was “inactive”. Still for that read-out and setting: the entry for `CCCN1C=CN(C)C1` is “inactive”. Consider `Oc1ccc(C(c2ccc(O)cc2)C(Cl)(Cl)Cl)cc1`, for which the “activity change, negative = cytotoxicity” value was -0.006% (inactive). Take `CCCCCCCCCCCCCO`: the Potency entry was “inactive”.

Take `IC(I)I`: the Potency entry is “inactive”. Still for that read-out and setting: the result for `CN(C)C` reads “inactive”. On to `COc1ccc(C(=O)c2ccccc2O)c(O)c1`, for which the Potency entry is “inactive”. Regarding `c1ccc2ncccc2c1`, the Potency result was “inactive”.

On to `CC/C(=C(/CC)c1ccc(O)cc1)c1ccc(O)cc1`, for which the Potency entry was “inactive”.

For `CN1CCOCC1`, the Potency entry is “inactive”. For `Cc1cccc(Nc2ccccc2C(=O)O)c1C`, the Potency result is “inactive”. As for `CC1(C)NC(=O)N(c2ccc([N+](=O)[O-])c(C(F)(F)F)c2)C1=O`, the Potency entry is “inactive”. Take `C=CC(=O)OCCCC`: the Potency entry was “inactive”. As for `C[C@]12CC[C@@H]3c4ccc(O)cc4CC[C@H]3[C@@H]1CC[C@@H]2O`, the Potency result is “inactive”. Same read-out and setting: the result for `C1COCCN1` reads “inactive”; that for `C=CCOC(=O)C(=C)C`, “inactive”. For `C=C[C@H]1CN2CC[C@H]1C[C@H]2[C@H](O)c1ccnc2ccc(OC)cc12`, the Potency result is “inactive”. As to `C=C[C@H]1CN2CC[C@H]1C[C@@H]2[C@@H](O)c1ccnc2ccc(OC)cc12`, the Potency result is “inactive”.

Consider `CCCCCCOCCOCCO`, for which the Potency entry is “inactive”.

`c1ccc2c(c1)ccc1cc3c(ccc4ccccc43)cc12`: the Potency entry was “inactive”. For the molecule `Cc1ccc2c(c1)C(=O)OC2=O`, the Potency result was “inactive”. As for `C[C@]12CC[C@@H]3c4ccc(O)cc4CC[C@H]3[C@@H]1CC[C@H]2O`, the Potency result is “inactive”. As for `CCCOCCO`, the Potency entry was “inactive”.

As to `O=S1(=O)CCCO1`, the Potency entry is “inactive”. For `O=C(CCCN1CCC(O)(c2ccc(Cl)cc2)CC1)c1ccc(F)cc1`, the “activity change, negative = cytotoxicity” value was -10.6% [at 42.5 µM] (inactive). For the molecule `Clc1ccc(Sc2cc(Cl)c(Cl)cc2Cl)cc1`, the Potency entry is “inactive”.

Another test in a line: qHTS assay to identify small molecule antagonists of the androgen receptor (AR) signaling pathway using the MDA cell line in the presence of 0.5 nM R1881 - cell viability counter screen (AID 1259242). Further: nearly all actives have a fitted effect of over 45% in size. The conditions noted are these: MDA-kb2 viability, CellTiter-Fluor protease fluorescence, 16 h; series mostly up to 92.4 µM; viability change, negative = cytotoxic: at the top concentration. The gist of the method: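 Steps: plate MDA-kb2 cells, rest 5 hr at 37C without CO2; pin in compounds in DMSO; add R1881 to 0.5 nM final; incubate 16 hr; add CellTiter-Fluor, 30 min; read fluorescence.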
In the case of `Nc1ccc(N)c(Cl)c1`, the Potency result was “inactive”. As for `CC1(C)C(C=C(Cl)Cl)C1C(=O)OCc1cccc(Oc2ccccc2)c1` (configuration not stated), the Potency result was “inactive”. With `CCCCCCCCCCC(CO)CCCCCCCC` (configuration not stated), the Potency entry was “inactive”. For `C=CCCCCCCCCCC`, the Potency entry is “inactive”. In the case of `C=CCNCC=C`, the Potency entry was “inactive”. In the case of `Brc1nc2ccccc2s1`, the Potency result was “inactive”. For the molecule `CCCCCCCCCCCCO`, the Potency result was “inactive”. Regarding `NC[C@H](O)c1ccc(O)c(O)c1`, the Potency result was “inactive”. Still for that read-out and setting: the entry for `CCOC(=O)C(C)Oc1ccc(Oc2cnc3cc(Cl)ccc3n2)cc1` (configuration not stated) is “inactive”. Regarding `CCCN1C=CN(C)C1`, the Potency entry was “inactive”. On to `O=C(O)COCCN1CCN(C(c2ccccc2)c2ccc(Cl)cc2)CC1` (configuration not stated), for which the Potency result was “inactive”. In the case of `Oc1ccc(C(c2ccc(O)cc2)C(Cl)(Cl)Cl)cc1`, the Potency entry was “inactive”. For `CCCCCCCCCCCCCO`, the Potency entry is “inactive”.

For `c1ccc2c(c1)ccc1ncccc12`, the Potency result is “inactive”. Turning to `CN(Cc1cnc2nc(N)nc(N)c2n1)c1ccc(C(=O)N[C@@H](CCC(=O)O)C(=O)O)cc1`, the Potency result is “inactive”. With `Cc1ccc(S(=O)(=O)NCl)cc1`, the Potency entry is “inactive”. As for `IC(I)I`, the Potency entry is “inactive”. Still for that read-out and setting: the entry for `CN(C)C` is “inactive”.

On to `COc1ccc(C(=O)c2ccccc2O)c(O)c1`, for which the Potency result was “inactive”. On to `c1ccc2ncccc2c1`, for which the Potency result was “inactive”. For `CC/C(=C(/CC)c1ccc(O)cc1)c1ccc(O)cc1`, the Potency entry is “inactive”.

As to `CN1CCOCC1`, the Potency entry is “inactive”.

With `Cc1cccc(Nc2ccccc2C(=O)O)c1C`, the Potency result is “inactive”. Consider `CC1(C)NC(=O)N(c2ccc([N+](=O)[O-])c(C(F)(F)F)c2)C1=O`, for which the Potency result was “inactive”. `C=CC(=O)OCCCC`: the Potency result is “inactive”. As to `C[C@]12CC[C@@H]3c4ccc(O)cc4CC[C@H]3[C@@H]1CC[C@@H]2O`, the Potency entry is “inactive”. For the molecule `C1COCCN1`, the Potency entry is “inactive”. `C=CCOC(=O)C(=C)C`: the Potency result is “inactive”. As for `C=C[C@H]1CN2CC[C@H]1C[C@H]2[C@H](O)c1ccnc2ccc(OC)cc12`, the Potency result is “inactive”. The same measure, in the same setting: the result for `C=C[C@H]1CN2CC[C@H]1C[C@@H]2[C@@H](O)c1ccnc2ccc(OC)cc12` reads “inactive”; that for `CCCCCCOCCOCCO`, “inactive”.

For the molecule `c1ccc2c(c1)ccc1cc3c(ccc4ccccc43)cc12`, the Potency entry was “inactive”. Take `Cc1ccc2c(c1)C(=O)OC2=O`: the Potency result was “inactive”. Regarding `C[C@]12CC[C@@H]3c4ccc(O)cc4CC[C@H]3[C@@H]1CC[C@H]2O`, the Potency entry was “inactive”. On the same count and under the same terms, the entry for `CCCOCCO` is “inactive”; for `O=S1(=O)CCCO1` it is “inactive”.

As to `O=C(CCCN1CCC(O)(c2ccc(Cl)cc2)CC1)c1ccc(F)cc1`, the “viability change, negative = cytotoxic” value was 1.65% [at 42.5 µM] (inactive). As for `Clc1ccc(Sc2cc(Cl)c(Cl)cc2Cl)cc1`, the Potency entry was “inactive”.
